This is an account of results in PubChem BioAssay.

In the experiment the target is Alpha-bungarotoxin (Bungarus multicinctus) (UniProt P60615). Kind of experiment: compounds binding labelled alpha-BTX control protein – biochemical, small-molecule microarray, Alexa647 label, 635/667 nm fluorescence, artefact control for SMM control protein annotation, profiling panel (AID 1117). The settings on record: alpha-BTX-A647 binding fluorescence, higher = more signal.
Chain of Alpha-bungarotoxin (Bungarus multicinctus) (P60615 whole entry, looked up): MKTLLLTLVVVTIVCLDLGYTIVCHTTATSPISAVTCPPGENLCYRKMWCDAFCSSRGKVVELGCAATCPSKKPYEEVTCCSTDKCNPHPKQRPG
Molecule `CCOC(=O)c1cn(C[C@H](Cc2ccccc2)NC(=O)N[C@H](CO)CCc2oc(C(C)=O)c(C(=O)OC)c2C(=O)OC)nn1` returned a composite z-score of 0.491. Molecule `NCCCCCCNC(=O)[C@@H]1C[C@@H]2C(=O)N3CCC[C@H]3C(=O)N2[C@@H]1c1cccc(OCCO)c1` gave a composite z-score of 1.01. For `COCCOC(=O)N1C(=O)[C@@]2(c3cc(C#CCCO)ccc31)[C@H](C(N)=O)[C@H]1C(=O)O[C@H](c3ccccc3)[C@H](c3ccccc3)N1[C@@H]2c1ccccc1OCCO` the value was 2.08.
